IL1B secr inh: qHTS for Inhibitors of Inflammasome Signaling: IL-1-beta AlphaLISA Primary Screen; 360,000 compounds, 4.7% hits; AID 743279, 2014; THP-1 LPS/ATP IL-1B secretion, AlphaLISA, 16 h; hits give low values; activity change, % at 57.5 µM; in the data active means activity change below about -50%; inconclusive means mostly about -30% to -49%
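Secreted IL-1B measured by AlphaLISA bead assay after 16 h compound exposure of THP-1 cells; compounds (final up to 57.5 uM) added 1 h before LPS (250 ng/mL) and ATP (1.25 mM) stimulation; lower signal means less secretion.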
ELG1 DNA repair: qHTS screen for small molecules that inhibit ELG1-dependent DNA repair in human embryonic kidney (HEK293T) cells expressing luciferase-tagged ELG1; 330,000 compounds, 2.3% hits; Potency, µM (highest dose often 46.1 µM), usual class: inhibitors; AID 504467, 2011; HEK293T ELG1-luciferase reporter, luminescence, 16 h; DNA damage induced by 5-fluorouridine; further: nearly all actives have a fitted effect of over 55% in size
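HEK293T cells expressing luciferase-tagged ELG1 (2,000/well) received 5-Fluorouridine plus compound or DMSO for 16 hr at 37 °C. Luciferase was read by ONE-Glo luminescence after 30 min at room temperature.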
DT40 TDP1 CPT: qHTS for Inhibitors of human tyrosyl-DNA phosphodiesterase 1 (TDP1): qHTS in cells in presence of CPT. chicken DT40 Tdp1-/-;hTDP1 cells + 20 nM CPT, ATP luminescence, 48 h. Potency, µM (series often up to 46.2 µM), hits mostly inhibitors. 420,000 compounds, 12% hits. AID 686979, 2013; further: nearly all actives have a fitted effect of over 55% in size
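Chicken DT40 Tdp1-/- cells stably complemented with human TDP1 were seeded at 400 cells/well in medium containing 20 nM camptothecin, exposed to pin-transferred compounds, and grown at 37 °C for at least 48 hr. Viability was read as ATP luminescence.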
DT40 TDP1 no CPT: qHTS for Inhibitors of human tyrosyl-DNA phosphodiesterase 1 (TDP1): qHTS in cells in absence of CPT; DT40 Tdp1-/- hTDP1 cells, no CPT, ATP luminescence, 48 h; Potency, µM (top dose mostly 46.2 µM), hits mostly inhibitors; 420,000 compounds, 15% hits; further: nearly all actives have a fitted effect of over 55% in size
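Chicken DT40 Tdp1-/- cells complemented with human TDP1, screened without camptothecin (DMSO vehicle only), 400 cells/well. Compounds pin-transferred, cells incubated at 37 °C for at least 48 hr. Growth read as ATP-dependent luminescence (CellTiter-Glo, 30 min at RT).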
VP16 counter: VP16 counterscreen qHTS for inhibitors of ROR gamma transcriptional activity; Drosophila S2 Gal4-VP16 UAS-luciferase, luminescence, 20 h; Potency, µM (top dose mostly 53.6 µM), usual class: inhibitors; 310,000 compounds, 3.5% hits; AID 2546, 2010;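 further: Gal4-VP16 expression switched on by copper sulfate through the metallothionein promoter; nearly all actives have a fitted effect of over 50% in size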
RORg inh: qHTS for inhibitors of ROR gamma transcriptional activity. Nuclear receptor ROR-gamma (Mus musculus), P51450. Drosophila S2 Gal4-RORgamma UAS-luciferase reporter, 20 h. Potency, µM (series often up to 53.6 µM), actives largely listed as inhibitors. 310,000 compounds, 5.4% hits. AID 2551, 2010; further: nearly all actives have a fitted effect of over 60% in size
Target sequence (P51450 whole entry, looked up, the tested form may be a part): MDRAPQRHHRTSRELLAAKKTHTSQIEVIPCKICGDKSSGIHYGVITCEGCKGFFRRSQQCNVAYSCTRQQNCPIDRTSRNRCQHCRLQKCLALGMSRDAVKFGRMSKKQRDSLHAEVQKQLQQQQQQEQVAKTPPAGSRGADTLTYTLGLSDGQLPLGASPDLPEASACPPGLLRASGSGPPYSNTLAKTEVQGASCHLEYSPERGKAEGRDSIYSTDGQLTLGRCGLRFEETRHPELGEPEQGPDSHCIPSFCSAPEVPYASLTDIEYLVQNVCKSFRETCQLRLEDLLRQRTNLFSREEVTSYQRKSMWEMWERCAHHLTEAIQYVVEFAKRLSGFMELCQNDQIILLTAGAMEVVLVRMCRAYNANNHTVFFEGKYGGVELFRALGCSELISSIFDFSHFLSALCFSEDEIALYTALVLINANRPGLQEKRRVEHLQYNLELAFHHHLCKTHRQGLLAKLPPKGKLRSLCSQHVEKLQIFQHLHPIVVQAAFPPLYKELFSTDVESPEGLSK
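A Gal4/UAS one-hybrid system in insect cells: metallothionein-promoter Gal4–ROR gamma fusion plus Photinus luciferase reporter. Copper sulfate 700 uM final, 20 hr ambient incubation, luminescent detection after 10 min with reagent.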
Each line names hits and unclear results; the compound was inactive in the other large screens; ! = not confirmed by another sample. Only some compounds are listed: those with a hit (about 21% of all), similar ones and a draw of the others. Unless noted, the call rests on the fitted dose curve; in most records, active means well fitted curve in the direction sought with a large enough effect; inconclusive means small, poorly fitted or top-dose-only effect, or another doubt; inactive means no such curve, though single readings can be large; an effect the other way counts as inactive or inconclusive.

COC(=O)c1ccc(NC(=O)CN2CCC(NC(=O)c3ccccc3F)CC2)cc1	DT40 TDP1 no CPT inconclusive (no result: ELG1 DNA repair, VP16 counter, RORg inh)
CN(C)/C=N/C(=S)Nc1ccc(Br)cc1F	ELG1 DNA repair inconclusive, DT40 TDP1 no CPT inconclusive, VP16 counter 13µM, RORg inh inconclusive
CC(C)C(=O)Nc1cccc(NC(=S)NC(=O)c2ccc(Cl)cc2)c1	DT40 TDP1 CPT inconclusive, DT40 TDP1 no CPT 16µM, VP16 counter inconclusive, RORg inh 6.3µM
CCOC1=C2CN(S(=O)(=O)c3ccc(C)cc3)[C@H](c3cccc4ccccc34)C[C@H]2C(C#N)(C#N)C(C#N)(C#N)C1	DT40 TDP1 CPT 4.1µM, DT40 TDP1 no CPT 5.8µM (no result: ELG1 DNA repair, VP16 counter, RORg inh)
O=C(NC(NC(=S)Nc1c(Cl)cc(Cl)cc1Cl)C(Cl)(Cl)Cl)OCc1ccccc1 (stereo unspecified)	IL1B secr inh -58, DT40 TDP1 CPT inconclusive, DT40 TDP1 no CPT 16µM, VP16 counter 5.6µM, RORg inh 7.1µM
N#Cc1ccc(NC(=O)CNc2cc(S(=O)(=O)N3CCOCC3)ccc2NCC2CCCO2)cc1 (stereo unspecified)	ELG1 DNA repair 8.2µM, DT40 TDP1 CPT inconclusive
N#Cc1ccc2c(c1)C[C@]1(CCCCN3C(=O)c4ccccc4C3=O)OC3=C(C(=O)OC4(CCCCC4)C3)C2O1	none (no result: IL1B secr inh, ELG1 DNA repair, DT40 TDP1 CPT, DT40 TDP1 no CPT)
Cc1ccc(-c2nc(-c3cc4cc(Cl)ccc4oc3=O)sc2C)cc1	DT40 TDP1 no CPT inconclusive (no result: IL1B secr inh, ELG1 DNA repair, VP16 counter, RORg inh)
Cc1cccc(C(=O)Nc2sc3c(c2C(=O)Nc2ccccc2)CCC3)c1	DT40 TDP1 no CPT inconclusive (no result: IL1B secr inh, ELG1 DNA repair, VP16 counter, RORg inh)
O=C(CSc1nc(=O)n(CCN2CCOCC2)c2c1CCC2)Nc1ccccc1	none (no result: IL1B secr inh, ELG1 DNA repair, VP16 counter, RORg inh)
CC(NC(=O)CCNC(=O)N1CCn2c1nc1ccccc12)c1ccccc1 (stereo unspecified)	DT40 TDP1 no CPT inconclusive
CC12CN3CC(c4ccccc4)(CN(C1)C3c1ccc(O)cc1)C2=O (stereo unspecified)	DT40 TDP1 no CPT inconclusive (no result: IL1B secr inh, ELG1 DNA repair, VP16 counter, RORg inh)
CCc1ccccc1N(C(C)=O)c1nc(CN=C=S)cs1	DT40 TDP1 CPT 23.1µM, DT40 TDP1 no CPT inconclusive
CCOC(=O)N1CCN(C(=O)C(NC(=O)c2ccc(C(C)(C)C)cc2)C(C)C)CC1 (stereo unspecified)	ELG1 DNA repair inconclusive, DT40 TDP1 CPT 8.2µM, DT40 TDP1 no CPT 2.3µM (no result: VP16 counter, RORg inh)
CCCc1cc(=O)[nH]c2nnc(SCC(=O)Nc3ccc(OC)cc3)n12	none (no result: IL1B secr inh, ELG1 DNA repair, VP16 counter, RORg inh)
COc1ccccc1CNc1nc(NCc2cccs2)nc2ccsc12	DT40 TDP1 CPT inconclusive, DT40 TDP1 no CPT 16µM (no result: ELG1 DNA repair, VP16 counter, RORg inh)
CCN(CC(=O)N1CCN(Cc2ccccc2)CC1)S(=O)(=O)c1ccc(C)cc1	DT40 TDP1 CPT inconclusive, DT40 TDP1 no CPT inconclusive
O=C(Nc1ccc(Cl)cc1Cl)NC1CCCC1	ELG1 DNA repair inconclusive
CN(Cc1ccccc1)C(=O)COC(=O)C1CCN(S(=O)(=O)c2ccc(Cl)c(C(F)(F)F)c2)CC1	DT40 TDP1 no CPT inconclusive (no result: VP16 counter, RORg inh)
COc1ccc(C(=O)N2CCc3cc(OC)c(OC)cc3C2COc2ccc3c(C)cc(=O)oc3c2)c(OC)c1 (stereo unspecified)	none (no result: IL1B secr inh, ELG1 DNA repair, VP16 counter, RORg inh)
CCOC(=O)N1CCN(C(=O)CCN2C(=O)/C(=C\c3ccccc3OC)SC2=S)CC1	DT40 TDP1 CPT 23µM, DT40 TDP1 no CPT 23µM
CC(C)(C)N1CC2([N+](=O)[O-])CN(C(C)(C)C)CC([N+](=O)[O-])(C1)C2	DT40 TDP1 no CPT inconclusive
C[C@@H]1C[C@H]2[C@@H]3C[C@H](F)C4=CC(=O)C=C[C@]4(C)[C@@]3(F)[C@@H](O)C[C@]2(C)[C@@]1(O)C(=O)COC(=O)C(C)(C)C	DT40 TDP1 CPT 23.1µM, DT40 TDP1 no CPT 23.1µM, RORg inh inconclusive
CC(C)c1cc(C(F)(F)F)nc(NNc2nc(C(C)C)cc(C(F)(F)F)n2)n1	DT40 TDP1 no CPT inconclusive (no result: ELG1 DNA repair, VP16 counter, RORg inh)

Screening results: PubChem BioAssay, National Center for Advancing Translational Sciences (NCATS)
